Experimental data: the supplement of paper PMC7156485

Key:
Conditions in all cases: concentration: 10 µM; 24 h
HCC1569 [1] = assay: cell number relative to DMSO (% of DMSO); higher = more cells (less growth inhibition / toxicity)
Outline: (§1)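 Using 384-well plates with 800 cells per well in RPMI plus 10% FBS, HCC1569 and TDF cells were exposed to compounds at 10 µM, in triplicate, for 24 h at 37 °C. Imaging of six fields per well at ×10 followed H1.0 and DAPI staining. The reported quantity, H1.0 nuclear intensity or cell number, is a median of replicates given as percent of the plate control, and HCC1569 values were smoothed for positional effects.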

TDF [2] = assay: as above
Outline: as §1

TDF [3] = assay: H1.0 immunofluorescence intensity relative to DMSO (% of DMSO); higher = stronger H1.0 induction, active = 120 or more
Outline: as §1

HCC1569 [4] = assay: H1.0 immunofluorescence intensity relative to DMSO (% of DMSO); higher = stronger H1.0 induction, active = 140 or more
Outline: as §1
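Throughout, for H1.0 immunofluorescence intensity relative to DMSO: TDF is a line of transformed human dermal fibroblasts of mesenchymal origin.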
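Throughout, for cell number relative to DMSO: TDF denotes transformed human dermal fibroblasts of mesenchymal origin.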

Row | Structure (SMILES) | cell number (HCC1569 [1]) | cell number (TDF [2]) | H1.0 immunofluorescence intensity (TDF [3]) | H1.0 immunofluorescence intensity (HCC1569 [4])
1 | S=C(Nc1ccccc1)Nc1nccs1 [1-Phenyl-3-(2-thiazolyl)-2-thiourea] | 95.5 | 86.9 | 99.5 (inactive) | 102 (inactive)
2 | COc1ccccc1OCC(O)CN1CCN(CC(=O)Nc2c(C)cccc2C)CC1.Cl.Cl (stereo unspecified) [Ranolazine.2HCl] | 104 | 93.2 | 94.2 (inactive) | 102 (inactive)
3 | CC(Cc1ccc(O)c(O)c1)(NN)C(=O)O (stereo not drawn) [S-(-)-Carbidopa] | 106 | 112 | 91.7 (inactive) | 90 (inactive)
4 | Cc1ccc(NC2=CC(=O)c3sc(C)nc3C2=O)cc1 [Cdk4 Inhibitor III] | 26.6 | 12 | 132 (active) | 105 (inactive)
5 | CCCCCCCCCCCC(CC1OC(=O)C1CCCCCC)OC(=O)C(CC(C)C)NC=O (stereo unspecified) [Tetrahydrolipistatin] | 100 | 99.2 | 99.2 (inactive) | 90.5 (inactive)
6 | CCCCCCCCC=CCCCCCCCCOCC(COP(=O)([O-])OCC[N+](C)(C)C)OC(C)=O (stereo unspecified) | 101 | 114 | 94 (inactive) | 98.3 (inactive)
7 | CC(C)NCC(O)COc1cccc2[nH]ccc12 (stereo not drawn) [S(-)-Pindolol] | 102 | 107 | 84.4 (inactive) | 98.4 (inactive)
8 | C=CC1CN2CCC1CC2C(O)c1ccnc2ccc(OC)cc12.Cl.O (stereo unspecified) | 99.6 | 90.1 | 96.8 (inactive) | 95 (inactive)
9 | CC[n+]1c(C=CN(C)c2ccccc2)n(-c2ccccc2)c2ccc(-c3nc4ccccc4s3)cc21.[I-] [Akt Inhibitor IV] | 38.7 | 21.3 | 148 (active) | 66.5 (inactive)
10 | CC(C)Cn1cnc2c(N)nc3ccccc3c21 [Imiquimod] | 102 | 93.4 | 95.3 (inactive) | 108 (inactive)
11 | Cc1nc2ccc(Oc3ccc(F)cc3)cc2c(=O)n1C[C@H]1CCCN(C(C)C)C1.Cl | 94.1 | 105 | 117 (inactive) | 102 (inactive)
12 | Cc1cccc(-c2nn(C(=S)Nc3ccccc3)cc2-c2ccnc3ccccc23)n1 | 98.7 | 97.7 | 82.2 (inactive) | 134 (inactive)
13 | CC(C)NCC(O)COc1ccc(CCOCC2CC2)cc1.Cl (stereo unspecified) [Betaxolol.HCl] | 103 | 98 | 90.4 (inactive) | 102 (inactive)
14 | CC(C(O)c1ccc(O)cc1)N1CCC(Cc2ccccc2)CC1.CC(C(O)c1ccc(O)cc1)N1CCC(Cc2ccccc2)CC1.O=C(O)C(O)C(O)C(=O)O (stereo unspecified) [Ifenprodil tartrate] | 101 | 108 | 100 (inactive) | 96.7 (inactive)
15 | CC(C)(C)NCC(O)c1ccc(O)c(CO)c1.CC(C)(C)NCC(O)c1ccc(O)c(CO)c1.O=S(=O)(O)O (stereo unspecified) [Albuterol hemisulfate] | 99.8 | 103 | 92.5 (inactive) | 107 (inactive)
16 | CS(=O)(=O)Nc1ccc(-c2coc3cc(OCc4cccc(C(=O)O)c4)ccc3c2=O)cc1 | 101 | 109 | 90.9 (inactive) | 107 (inactive)
17 | CN(C)[C@@H]1CCc2[nH]c3ccc(NC(=O)c4ccc(F)cc4)cc3c2C1.Cl | 99.2 | 90.8 | 94.9 (inactive) | 114 (inactive)
18 | COc1cc(Nc2c(C#N)cnc3cc(OCCCN4CCN(C)CC4)c(OC)cc23)c(Cl)cc1Cl [Bosutinib] | 67 | 7.38 | 135 (active) | 39.6 (inactive)
19 | CCOC(=O)Oc1c(OC)cc(C(=O)OC2CC3CN4CCc5c([nH]c6cc(OC)ccc56)C4CC3C(C(=O)OC)C2OC)cc1OC (stereo unspecified) [Syrosingopine] | 94.7 | 104 | 96.8 (inactive) | 105 (inactive)
20 | Cc1ccc(S(=O)(=O)N2c3ccccc3Oc3ccccc32)cc1 [10-[(4-methylphenyl)sulfonyl]-10H-phenoxazine] | 53.5 | 11.3 | 161 (active) | 154 (active)
21 | CCCCCCCCCCCCCCC(F)C(=O)O (stereo unspecified) [2-Fluoropalmitic acid] | 105 | 102 | 99.7 (inactive) | 104 (inactive)
22 | CC(=O)C1=C(O)C=C2Oc3c(C(C)=O)c(O)c(C)c(O)c3C2(C)C1=O (single isomer, unassigned; (+)) [(+)-Usnic acid] | 100 | 109 | 96.7 (inactive) | 91.2 (inactive)
23 | Nc1ccn(C2CCC(CO)O2)c(=O)n1 (stereo unspecified) ["2',3' - Dideoxycytidine"] | 107 | 87.5 | 100 (inactive) | 101 (inactive)
24 | Cc1ccc(Nc2nccc(N(C)c3ccc4c(C)n(C)nc4c3)n2)cc1S(N)(=O)=O [Pazopanib] | 74.3 | 100 | 94.6 (inactive) | 156 (active)
25 | Br.Br.N=C(N)SCCN [2-(2-Aminoethyl)isothiourea dihydrobromide] | 99.2 | 85.8 | 96.9 (inactive) | 99.7 (inactive)

Row | Structure (SMILES) | cell number (HCC1569 [1]) | cell number (TDF [2]) | H1.0 immunofluorescence intensity (TDF [3]) | H1.0 immunofluorescence intensity (HCC1569 [4])
26 | O=C(CCCCCCc1ccccc1)c1ncc(-c2ccccn2)o1 [7-phenyl-1-[5-(2-pyridinyl)-1,3-oxazol-2-yl]-1-heptanone] | 104 | 104 | 98.3 (inactive) | 107 (inactive)
27 | O=C(O)c1ccc(O)c2ncccc12 [8-hydroxy-5-quinolinecarboxylic acid] | 102 | 99.2 | 94.9 (inactive) | 98 (inactive)
28 | O=S1(=O)CCN(CN2CCS(=O)(=O)NC2)CN1 | 98.4 | 99.3 | 88.2 (inactive) | 94 (inactive)
29 | CCN(CC)CCOCCOC(=O)C1(c2ccccc2)CCCC1.O=C(O)CC(O)(CC(=O)O)C(=O)O [Carbetapentane citrate] | 86.4 | 89 | 107 (inactive) | 97.4 (inactive)
30 | CS(=O)c1ccc(-c2nc(-c3ccc(F)cc3)c(-c3ccncc3)[nH]2)cc1.Cl (stereo unspecified) | 88.9 | 99.5 | 94.5 (inactive) | 117 (inactive)
31 | CCCOc1ccc2nc(NC(=O)OC)[nH]c2c1 [Oxibendazole] | 62.8 | 9.31 | 157 (active) | 154 (active)
32 | CCC1(O)C(=O)OCc2c1cc1n(c2=O)Cc2cc3c(CN(C)C)c(O)ccc3nc2-1.Cl (stereo unspecified) [Topotecan.HCl] | 65.7 | 17.1 | 154 (active) | 96.3 (inactive)
33 | CCN(CC)CCNC(=O)c1c(C)[nH]c(C=C2C(=O)Nc3ccc(F)cc32)c1C [Sunitinib] | 92.1 | 58.7 | 106 (inactive) | 173 (active)
34 | CCOC(=O)C(CCc1ccccc1)NC(C)C(=O)N1C(C(=O)O)CC2CCCC21 (stereo unspecified) [Ramipril] | 105 | 105 | 94.6 (inactive) | 111 (inactive)
35 | O=C(O)CCCC=CCC1C(=O)CC(O)C1C=CC(O)CCc1ccccc1 (stereo unspecified) [17-Phenyl-trinor-prostaglanding E2] | 105 | 102 | 106 (inactive) | 97.5 (inactive)
36 | Cc1ccc(-c2ncc(Cl)cc2-c2ccc(S(C)(=O)=O)cc2)cn1 [Etoricoxib] | 106 | 97.1 | 101 (inactive) | 92.2 (inactive)
37 | O=C(C=Cc1ccc(O)c(O)c1)c1ccc(OC2OC(CO)C(O)C(O)C2O)c(O)c1O (stereo unspecified) [Marein] | 99.4 | 108 | 92 (inactive) | 91.5 (inactive)
38 | Clc1ccc(C(Cn2ccnc2)OCc2csc3c(Cl)cccc23)c(Cl)c1.O=[N+]([O-])O (stereo unspecified) | 88.9 | 100 | 96.8 (inactive) | 119 (inactive)
39 | CN(C)CCCN1c2ccccc2CCc2ccccc21.Cl [Imipramine.HCl] | 100 | 97.4 | 95.2 (inactive) | 100 (inactive)
40 | CCN(CC)CCCC(C)Nc1c2ccc(Cl)cc2nc2ccc(OC)cc12 (stereo unspecified) [Quinacrine] | 89.3 | 39.5 | 118 (inactive) | 180 (active)
41 | Cl.O=S(=O)(c1cccc2cnccc12)N1CCCNCC1 | 100 | 93.8 | 92.4 (inactive) | 92.7 (inactive)
42 | O=C1c2ccccc2-n2c1nc1ccccc1c2=O [Tryptanthrin] | 96.9 | 53.6 | 101 (inactive) | 93.6 (inactive)
43 | Cc1c[nH]c(C=C2C(=O)Nc3ccccc32)c1CCC(=O)O | 101 | 102 | 95.4 (inactive) | 103 (inactive)
44 | O.O.O=c1c(O)c(-c2ccc(O)c(O)c2)oc2cc(O)cc(O)c12 [Quercetin dihydrate] | 88.6 | 98.7 | 90.2 (inactive) | 134 (inactive)
45 | C=C(CC)C(=O)c1ccc(OCC(=O)O)c(Cl)c1Cl [Ethacrynic Acid] | 100 | 101 | 95.9 (inactive) | 100 (inactive)
46 | CN(C)CC(C)(C)CNc1nn2c(-c3ccccc3)nnc2cc1C1CCC1 | 101 | 103 | 99.9 (inactive) | 92.2 (inactive)
47 | CC[C@H](NC(=O)c1c(O)c(-c2ccccc2)nc2ccccc12)c1ccccc1 | 101 | 98.3 | 97.8 (inactive) | 107 (inactive)
48 | O=c1c(O)c(-c2ccc(O)c(O)c2)oc2cc(O)ccc12 [Fisetin] | 95.8 | 95.8 | 96 (inactive) | 101 (inactive)
49 | COc1ccc(Cl)cc1C(=O)NCCc1ccc(S(=O)(=O)NC(=O)NC2CCCCC2)cc1 [Glibenclamide] | 101 | 105 | 93.9 (inactive) | 90.3 (inactive)
